The campaign covered roughly 2,400 compounds. About 360 (15%) were called active. These entries were drawn from the full list. Entries with a potency or affinity are not part of this list. Values without a mark were called inactive.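 Rule for the calls: active = viability falls under 70% at one or more tested concentrations, taken as toxicity; inactive = viability stays over 70% at every dose.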
assay: HeLa cell cytotoxicity, dose response, cytotoxicity control for MgcRacGAP inhibitor project (AID 624300); conditions: CellTiter-Glo luminescence, 24 h; series mostly up to 100 µM; viability: at the top concentration;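 note: 100% = median of untreated control wells on the same plate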

Structure (SMILES) | viability [%]
COc1cc([C@H]2OC[C@H]3[C@@H]2CO[C@H]3c2ccc(O)c(OC)c2)ccc1O | 91.9
O=C(CN1CCN(c2ccc(O)cc2)CC1)N(C1CC1)C1CCS(=O)(=O)C1 (stereo not given) | 104
N#C/C(=C/c1ccc(O)c(O)c1)C(=O)NCc1ccc(Cl)cc1 | 80.4
C=CCc1ccc(OCCOCCNCCCC)c(OC)c1 | 97.1
COc1ccc(CNCC(=O)Nc2cc(OC)cc(OC)c2)cc1 | 98
COc1ccc(NC2CCCN(C(=O)c3ccc4[nH]c(C)c(C)c4c3)C2)cc1 (stereo not given) | 99
Cc1ccc(NC(=O)CCC(=O)N/N=C/c2ccc(O)cc2O)cc1 | 108
Cc1ccc(O)c(N=Cc2sc3ccccc3c2Cl)c1 | 91.1
Cc1ccc(O)c(N=Cc2cc(Cc3ccccc3)cc([N+](=O)[O-])c2O)c1 | 96.8
Cc1cccc(C=Nc2ccc3c4c(cccc24)CC3)c1O | 106
C=CCc1cccc(C=Nc2cc(Br)ccc2O)c1O | 86.5
O=C(CN1CCN(c2ccccn2)CC1)Nc1ccc(F)cc1 | 89.7
CCOc1cc(C=NNC(=O)c2cccc(S(=O)(=O)N3CCCC3)c2)ccc1O | 91.9
COCCCNC(=O)/C(C#N)=C/c1c(N2CCN(c3ccc(OC)cc3)CC2)nc2c(C)cccn2c1=O | 89.9
O=C(c1ccco1)N1CCN(Cc2cccc([N+](=O)[O-])c2)CC1 | 106
COc1cc(/C=N/N(C)c2ccccc2)ccc1O | 83
COc1cc(OC)c(OC)cc1/C=N/N(C)c1ccccc1 | 109
COc1ccc(Cn2c(O)c(/C=N/NC(=O)c3cccnc3)c3ccccc3c2=O)cc1 | 111
CCOC(=O)c1[nH]c2ccccc2c1NC(=S)Nc1ccccc1C | 106
CCN(CC)S(=O)(=O)c1ccc(C)c(NC(=O)CN2CCN(C)CC2)c1 | 100
Oc1ccc(/C=N/Nc2nc(N3CCCC3)nc(N3CCCC3)n2)cc1O | 102
Oc1ccc(/C=N/Nc2cc(N3CCOCC3)nc(N3CCOCC3)n2)cc1 | 92.5
Oc1ccc(/C=N/Nc2cccc(Cl)n2)c(O)c1 | 91.5
Cc1nc(Cl)cc(N/N=C/c2ccc(O)cc2O)n1 | 100

Structure (SMILES) | viability [%]
CCOc1cc(/C=N/n2cnnc2)ccc1O | 99.9
CC1CCC/C(=C\Nc2ccc(O)cc2)C1=O (stereo not given) | 106
CCOCCCNC(=O)CN1CCN(c2ccc(F)cc2)CC1 | 96.4
CC(C)=C(NC(=O)c1ccccc1)C(=O)N/N=C/c1ccc(O)cc1 | 104
O=C(NN=Cc1ccc(O)cc1)c1ccccc1NS(=O)(=O)c1cccs1 | 93.7
C=CCc1cc(Cl)ccc1OCCNCCN1CCOCC1 | 101
CCCS(=O)(=O)N1CCN(C2Cc3ccccc3C2)CC1 | 106
C=CCOC(=O)c1cc(-c2ccc(/C=C3\C(=O)NC(=O)C(C#N)=C3C)o2)ccc1Cl | 85.3
CCN1CCN(CC(=O)Nc2cc(C(F)(F)F)ccc2OCCOC)CC1 | 99.1
COCCNC(=O)Cn1cc(/C=N/NC(=O)c2ccc(Oc3ccc(O)cc3)cc2)c2ccccc21 | 104
CCOc1cc(/C=N/n2c(C)nnc2C)ccc1O | 101
CCOc1cc(-c2nc3ccccc3s2)ccc1O | 87.2
NCC[C@H](O)C(=O)N[C@@H]1C[C@H](N)[C@@H](O[C@H]2O[C@H](CN)[C@@H](O)[C@H](O)[C@H]2O)[C@H](O)[C@H]1O[C@H]1O[C@H](CO)[C@@H](O)[C@H](N)[C@H]1O | 104
CSCc1ccc(C(=O)N2CCCC(Nc3ccc4c(c3)OCCO4)C2)o1 (stereo not given) | 100
Cc1ccccc1N1C(S)=C(C#N)C(=O)NC12CCCCC2 | 103
C/C(=N\Nc1cccc2cccnc12)c1ccc[nH]1 | 96.6
COc1ccc(CN2CCN(Cc3ccco3)CC2)cc1OC | 93.6
O=C1C(=Cc2ccco2)CCC1=Cc1ccco1 | 99.7
CCN(CC)c1ccc(NC(=O)CCN2C(=O)c3ccccc3S2(=O)=O)c(C)c1 | 105
Nc1cc(C(F)(F)F)ccc1N1CCOCC1 | 96.6
CCc1ccccc1NC(=S)NCC1CCN(c2ccc(OC)cc2)C1 (stereo not given) | 95
Nc1ccc2nc(Cc3ccccc3)[nH]c2c1 | 115
Nc1ccc2c(c1)[nH]c(=O)c1cc(N)ccc12 | 93.6
CCN(CC)S(=O)(=O)c1ccc(N/N=C/c2ccc(O)cc2)nc1 | 95.9

Structure (SMILES) | viability [%]
O=C(c1ccc(Cl)c(S(=O)(=O)N2CCCCCC2)c1)N1CCN(c2ccc(O)cc2)CC1 | 87
CSc1nc(C)c2c(n1)N(c1ccc(O)cc1)CC2 | 103
CCN1CCN(c2ccc(N=Cc3ccccc3O)cc2)CC1 | 101
CC(=O)c1c(C)c(C)c2n1CCn1c(C)ccc1-2 | 96.3
CCN=C1S/C(=C\c2ccc(O)c(OCC)c2)C(=O)N1CC | 101
CN1C(=O)/C(=C/c2ccc(C(=O)Nc3ccc(O)cc3C(=O)O)cc2)SC1=S | 103
Cc1ccc(NCCCCO)cc1C | 95.5
O=c1cc(-c2ccc(O)c(O)c2)oc2cc(O)c([C@@H]3O[C@H](CO)[C@@H](O)[C@H](O)[C@H]3O)c(O)c12 | 84.2
C/C(=N\NC(=O)c1cccc(N/N=C(\C)c2cc(O)ccc2O)c1)c1cc(O)ccc1O | 86
Cn1c(=O)[nH]c(NCCc2ccc(O)cc2)c([N+](=O)[O-])c1=O | 106
CC(=O)C1=C(O)C(=O)N(c2ccc(O)cc2)C1c1ccccc1[N+](=O)[O-] (stereo not given) | 93
COc1cc(/C=N/NC(=O)c2cc[n+]([O-])cc2)ccc1O | 102
O=C1C=CC(=O)N1c1ccccc1N1C(=O)C=CC1=O | 114
CCS(=O)(=O)c1ccc2oc(=O)c(/C=C(\O)c3ccc(Cl)cc3)nc2c1 | 99.4
CN(C)CCCC1Sc2ccccc2Sc2ccccc21 (stereo not given) | 113
Nc1cc([N+](=O)[O-])ccc1Nc1ccc(O)cc1 | 91.9
Cc1ccc(-n2c(=S)[nH]c3sc4c(c3c2=O)CCC4)cc1 | 80.5
COc1cc(/C(C)=N\NC(=O)CSc2nc3ccccc3n2C)ccc1O | 102
CCN1CCN(CC(=O)Nc2nc3ccc(OC)cc3s2)CC1 | 88.7
CCC(=O)N1CCc2cc(S(=O)(=O)CCC(=O)NCc3ccc(C)cc3)ccc21 | 97.8
O=C(CCc1c[nH]c2ccccc12)NCCc1ccc(O)cc1 | 101
CCOc1ccc(CN2CCN(Cc3c[nH]c4ccccc34)CC2)cc1 | 93.4

From PubChem BioAssay AID624300 (Southern Research Specialized Biocontainment Screening …, 2012)
